For eight compounds, outcome and AC50 results are on record in PubChem BioAssay (EPA / NIEHS).

In test [1] the target is Retinoic acid receptor RXR-alpha (Homo sapiens) (UniProt P19793). The experiment in a line: OT_NURR1_NURR1RXRa_0480: Odyssey Thera (OT) 8-hour HEK293T Protein Complementation Assay for Nurr1/retinoid X receptor (RXR) (AID 2283385; active = hit-call score of the fitted dose curve at least 0.9, where 1 is the maximum). In outline: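 Read-out: fluorescence from protein-fragment complementation between Nurr1 and RXRα in human HEK293T cells, 8 h after dosing. DMSO served as negative control; increased signal counted as activity.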

For test [2] the target is unchanged. The experiment in a line: OT_NURR1_NURR1RXRa_1440: Odyssey Thera (OT) 24-hour HEK293T Protein Complementation Assay for Nurr1/retinoid X receptor (RXR) (AID 2283386; active = hit-call score of the fitted dose curve at least 0.9, where 1 is the maximum). In outline:
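Fluorescence PCA read-out; HEK293T; 24 h post-dose; bait/prey fused to reporter fragments; gain-of-signal fit vs DMSO negative control.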

In test [3] the target is Peroxisome proliferator-activated receptor gamma (Homo sapiens) (UniProt P37231). The experiment in a line: OT_PPARg_PPARgSRC1_0480: Odyssey Thera (OT) 8-hour Protein-Complementation Assay for Peroxisome Proliferator-activated Receptor Gamma / SRC-1 Co-activator (AID 2283387; active = hit-call score of the fitted dose curve at least 0.9, where 1 is the maximum). In outline:
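HEK293T transiently transfected with PPARg and SRC-1 fused to Venus YFP fragments, compounds 8 h at 37C. Fixed, Draq5-stained cells imaged; nuclear/cytoplasmic 488 nm fluorescence ratio over at least 350 cells per image; gain fitted versus DMSO.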

Test [4] has the same target. The experiment in a line: OT_PPARg_PPARgSRC1_1440: Odyssey Thera (OT) 24-hour Protein-Complementation Assay for Peroxisome Proliferator-activated Receptor Gamma/ SRC-1 Co-activator (AID 2283388; active = hit-call score of the fitted dose curve at least 0.9, where 1 is the maximum). In short, it runs like this: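 HEK293T cells transiently transfected with PPARg and SRC-1 fused via (Gly4Ser)2 linker to split Venus YFP fragments (IFP1/IFP2) were dosed 24 h; fixed, Draq5-stained, imaged at 488/635 nm; nuclear/cytoplasmic fluorescence ratio scored versus DMSO baseline, gain-of-signal.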

Test [5] is described as follows: CEETOX_H295R_11DCORT: CeeTox H295R High-throughput Steroidogenesis Assay for 11-Deoxycortisol (11DCORT) (AID 2283432).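 As to AC50: 11-deoxycortisol secreted into the medium measured by LC-MS/MS.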 Conditions: actives raise or lower the signal. In short, it runs like this:
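H295R cells prestimulated 48 h with 10 uM forskolin, then exposed 48 h to chemical in 0.1% DMSO. 11-Deoxycortisol in medium quantified by HPLC-MS/MS after MTBE extraction; bidirectional fit versus DMSO. MTT viability read in same wells.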

The nature of test [6]: CEETOX_H295R_OHPREG: CeeTox H295R High-throughput Steroidogenesis Assay for OH-Pregnenolone (OHPREG) (AID 2283434). Conditions: actives raise or lower the signal. In outline:
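Secreted 17alpha-hydroxypregnenolone measured by HPLC-MS/MS after liquid-liquid extraction. Human adrenal H295R cells received 48 h forskolin (10 uM) stimulation before 48 h chemical exposure at 0.1% final DMSO; MTT viability in same wells; bidirectional fit against DMSO.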

A short description of test [7]: CEETOX_H295R_OHPROG: CeeTox H295R High-throughput Steroidogenesis Assay for OH-Progesterone (OHPROG) (AID 2283435).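 Also: 17alpha-hydroxyprogesterone secreted into medium measured by HPLC-MS/MS.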 Conditions: actives raise or lower the signal. In short, it runs like this: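 HPLC-MS/MS quantification of 17alpha-hydroxyprogesterone secreted by H295R cells after 48 h chemical exposure, following 48 h 10 uM forskolin prestimulation. Gain or loss of signal fitted relative to DMSO. Viability checked by MTT in the same wells.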

Test [8] in a line: CEETOX_H295R_CORTIC: CeeTox H295R High-throughput Steroidogenesis Assay for Corticosterone (CORTIC) (AID 2283437). Conditions: actives raise or lower the signal. In outline:
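Medium corticosterone was quantified by tandem mass spectrometry following 48 hours of chemical exposure (0.1% DMSO) in human H295R cells previously stimulated 48 hours with 10 uM forskolin. Viability checked by MTT; chemicals diluted and retested when viability fell below 70%.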

Test [9] in a line: CEETOX_H295R_CORTISOL: CeeTox H295R High-throughput Steroidogenesis Assay for Cortisol (AID 2283438).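 Also: cortisol secreted into medium quantified by LC-MS/MS.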 Conditions: actives raise or lower the signal. In short, it runs like this:
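Read-out: cortisol in culture medium by reverse-phase C18 HPLC with ESI-positive tandem MS, after MTBE liquid-liquid extraction. Cells: human adrenal H295R, forskolin-primed (10 uM, 48 h) before 48 h chemical exposure in 0.1% DMSO.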

Test [10] is described as follows: CEETOX_H295R_DOC: CeeTox H295R High-throughput Steroidogenesis Assay for DOC (AID 2283439). The following applies: actives raise or lower the signal. In short, it runs like this:
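Human adrenocortical H295R cells, passages up to 10, received 10 uM forskolin for 48 h before chemical addition. After another 48 h exposure in 0.1% DMSO, secreted DOC was measured by LC-MS/MS, with gain or loss fitted against DMSO controls.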

A short description of test [11]: CEETOX_H295R_ESTRADIOL: CeeTox H295R High-throughput Steroidogenesis Assay for Estradiol (AID 2283440).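 Also: estradiol secreted into medium quantified by LC-MS/MS after dansyl derivatisation.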 Conditions: actives raise or lower the signal. In outline:
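H295R adrenocortical cells were prestimulated with 10 uM forskolin for 48 h, then exposed to test chemical in 0.1% DMSO for 48 h. Medium estradiol was extracted with MTBE, dansyl-derivatized and quantified by HPLC-MS/MS; bidirectional fit versus DMSO.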

Test [12] can be described thus: CEETOX_H295R_ESTRONE: CeeTox H295R High-throughput Steroidogenesis Assay for Estrone (AID 2283441).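 Also: estrone secreted into medium measured by LC-MS/MS after dansyl derivatization.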 The following applies: actives raise or lower the signal. In outline:
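Forskolin-stimulated H295R cells are treated 48 h with chemical, and estrone in the medium is measured by LC-MS/MS. Activity is fitted in both directions relative to DMSO controls, with chemicals diluted until MTT viability reaches at least 70%.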

Test [13] in a line: CEETOX_H295R_PROG: CeeTox H295R High-throughput Steroidogenesis Assay for Progesterone (PROG) (AID 2283442). The following applies: actives raise or lower the signal. In short, it runs like this:
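H295R human adrenal cells were prestimulated with 10 uM forskolin for 48 h, then exposed to test chemical (0.1% DMSO final) for 48 h. Medium progesterone was MTBE-extracted and quantified by HPLC-MS/MS, with bidirectional fitting against DMSO.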

Read-out in test [14]: Tumor necrosis factor receptor superfamily member 6 (Homo sapiens) (UniProt P25445)
Briefly: LTEA_HepaRG_FAS: Life Technologies and Expression Analysis (LTEA) Assay for Fas cell surface death receptor (FAS) using HepaRG (AID 2283447). The following applies: mRNA level, 48 h; actives raise or lower the signal. In outline:
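FAS transcript level was measured by TaqMan qRT-PCR against three housekeeping genes after 48 h chemical exposure. Cells were HepaRG, 0.5% DMSO vehicle, with a top concentration of 100 uM and half-log dilutions over eight points, in duplicate.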

Read-out in test [15]: Fatty acid synthase (Homo sapiens) (UniProt P49327)
Briefly: LTEA_HepaRG_FASN: Life Technologies and Expression Analysis (LTEA) Assay for Fatty Acid Synthase (FASN) using HepaRG (AID 2283448). Conditions: mRNA level, 48 h; actives raise or lower the signal. In short, it runs like this:
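HepaRG, 48 h exposure, 8-pt half-log series top 100 uM, 0.5% DMSO vehicle, duplicates. Readout: FASN transcript by Fluidigm qRT-PCR; housekeeping-normalized; bidirectional curve fit vs DMSO baseline.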

Read-out in test [16]: Cyclin D2 (CCND2), CCND2 (gene 894)
Briefly: LTEA_HepaRG_CCND2: Life Technologies and Expression Analysis (LTEA) Assay for Cyclin D2 (CCND2) using HepaRG (AID 2283449). The following applies: mRNA level, 48 h; actives raise or lower the signal. In short, it runs like this: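 CCND2 transcript levels, quantified by qRT-PCR and normalised to three housekeeping genes, were fitted bidirectionally against 0.5% DMSO. HepaRG cultures were dosed 48 h in duplicate with an 8-point half-log series up to 100 uM.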

Read-out in test [17]: Cyclin Dependent Kinase Inhibitor 1A (CDKN1A), CDKN1A (gene 1026)
Briefly: LTEA_HepaRG_CDKN1A: Life Technologies and Expression Analysis (LTEA) Assay for Cyclin Dependent Kinase Inhibitor 1A (CDKN1A) using HepaRG (AID 2283450). The following applies: mRNA level, 48 h; actives raise or lower the signal. In short, it runs like this: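 Differentiated human HepaRG cells, pre-cultured 48 h, were exposed in duplicate for 48 h in serum-free induction medium to eight half-log concentrations up to 100 uM (0.5% DMSO). CDKN1A mRNA was measured by qRT-PCR, normalized to ACTB/GAPDH/POLR2A, bidirectionally fitted versus DMSO.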

Read-out in test [18]: catalase (CAT), CAT (gene 847)
Briefly: LTEA_HepaRG_CAT: Life Technologies and Expression Analysis (LTEA) Assay for catalase (CAT) using HepaRG (AID 2283452). The following applies: mRNA level, 48 h; actives raise or lower the signal. In outline:
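Expression of CAT was quantified by TaqMan qRT-PCR with ACTB/GAPDH/POLR2A normalization after 48 h chemical exposure of HepaRG. Eight-point half-log series, top 100 uM, in 0.5% DMSO; gain or loss fitted against vehicle.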

A short description of test [19]: CEETOX_H295R_ANDR: CeeTox H295R High-throughput Steroidogenesis Assay for Androstenedione (ANDR) (AID 2283436). Conditions: actives raise or lower the signal. In short, it runs like this:
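Medium from 48 h chemical-treated H295R adrenal cells was extracted with MTBE and androstenedione measured by LC-MS/MS. Activity was fit in both directions relative to DMSO. Cytotoxic concentrations were re-tested after dilution until MTT viability reached ≥70%.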

Read-out in test [20]: Cyclin D1 (CCND1), CCND1 (gene 595)
Briefly: LTEA_HepaRG_CCND1: Life Technologies and Expression Analysis (LTEA) Assay for Cyclin D1 (CCND1) using HepaRG (AID 2283451). Conditions: mRNA level, 48 h; actives raise or lower the signal. In outline: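 Differentiated human HepaRG cells in serum-free induction medium were exposed 48 h to eight half-log concentrations up to 100 uM in 0.5% DMSO; mRNA quantified by TaqMan qRT-PCR, normalized to ACTB, GAPDH, POLR2A, fitted bidirectionally versus DMSO.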

The structures appear in SMILES notation. Inconclusive results are not listed. Where a structure was tested more than once in an assay, its records may differ in their call. Calls of active or inactive are those of the source. The calls were made as follows, unless noted: active = hit-call score of the fitted dose curve at least 0.9, where 1 is the maximum; inactive = score below 0.9.

Chain of Retinoic acid receptor RXR-alpha (Homo sapiens) (P19793 whole entry, looked up, the tested form may be a part): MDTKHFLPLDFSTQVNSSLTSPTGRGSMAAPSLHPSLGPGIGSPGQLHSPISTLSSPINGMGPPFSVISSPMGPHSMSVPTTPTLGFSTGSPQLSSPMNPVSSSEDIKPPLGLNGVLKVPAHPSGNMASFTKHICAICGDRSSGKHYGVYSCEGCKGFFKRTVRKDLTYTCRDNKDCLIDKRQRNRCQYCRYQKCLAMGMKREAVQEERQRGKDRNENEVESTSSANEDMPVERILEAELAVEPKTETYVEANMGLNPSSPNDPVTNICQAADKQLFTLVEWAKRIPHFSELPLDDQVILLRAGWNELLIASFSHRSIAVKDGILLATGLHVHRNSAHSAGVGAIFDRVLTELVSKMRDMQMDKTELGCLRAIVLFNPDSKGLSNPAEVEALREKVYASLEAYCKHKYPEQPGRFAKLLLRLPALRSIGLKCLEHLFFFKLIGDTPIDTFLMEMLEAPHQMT
Chain of Fatty acid synthase (Homo sapiens) (P49327 whole entry, looked up): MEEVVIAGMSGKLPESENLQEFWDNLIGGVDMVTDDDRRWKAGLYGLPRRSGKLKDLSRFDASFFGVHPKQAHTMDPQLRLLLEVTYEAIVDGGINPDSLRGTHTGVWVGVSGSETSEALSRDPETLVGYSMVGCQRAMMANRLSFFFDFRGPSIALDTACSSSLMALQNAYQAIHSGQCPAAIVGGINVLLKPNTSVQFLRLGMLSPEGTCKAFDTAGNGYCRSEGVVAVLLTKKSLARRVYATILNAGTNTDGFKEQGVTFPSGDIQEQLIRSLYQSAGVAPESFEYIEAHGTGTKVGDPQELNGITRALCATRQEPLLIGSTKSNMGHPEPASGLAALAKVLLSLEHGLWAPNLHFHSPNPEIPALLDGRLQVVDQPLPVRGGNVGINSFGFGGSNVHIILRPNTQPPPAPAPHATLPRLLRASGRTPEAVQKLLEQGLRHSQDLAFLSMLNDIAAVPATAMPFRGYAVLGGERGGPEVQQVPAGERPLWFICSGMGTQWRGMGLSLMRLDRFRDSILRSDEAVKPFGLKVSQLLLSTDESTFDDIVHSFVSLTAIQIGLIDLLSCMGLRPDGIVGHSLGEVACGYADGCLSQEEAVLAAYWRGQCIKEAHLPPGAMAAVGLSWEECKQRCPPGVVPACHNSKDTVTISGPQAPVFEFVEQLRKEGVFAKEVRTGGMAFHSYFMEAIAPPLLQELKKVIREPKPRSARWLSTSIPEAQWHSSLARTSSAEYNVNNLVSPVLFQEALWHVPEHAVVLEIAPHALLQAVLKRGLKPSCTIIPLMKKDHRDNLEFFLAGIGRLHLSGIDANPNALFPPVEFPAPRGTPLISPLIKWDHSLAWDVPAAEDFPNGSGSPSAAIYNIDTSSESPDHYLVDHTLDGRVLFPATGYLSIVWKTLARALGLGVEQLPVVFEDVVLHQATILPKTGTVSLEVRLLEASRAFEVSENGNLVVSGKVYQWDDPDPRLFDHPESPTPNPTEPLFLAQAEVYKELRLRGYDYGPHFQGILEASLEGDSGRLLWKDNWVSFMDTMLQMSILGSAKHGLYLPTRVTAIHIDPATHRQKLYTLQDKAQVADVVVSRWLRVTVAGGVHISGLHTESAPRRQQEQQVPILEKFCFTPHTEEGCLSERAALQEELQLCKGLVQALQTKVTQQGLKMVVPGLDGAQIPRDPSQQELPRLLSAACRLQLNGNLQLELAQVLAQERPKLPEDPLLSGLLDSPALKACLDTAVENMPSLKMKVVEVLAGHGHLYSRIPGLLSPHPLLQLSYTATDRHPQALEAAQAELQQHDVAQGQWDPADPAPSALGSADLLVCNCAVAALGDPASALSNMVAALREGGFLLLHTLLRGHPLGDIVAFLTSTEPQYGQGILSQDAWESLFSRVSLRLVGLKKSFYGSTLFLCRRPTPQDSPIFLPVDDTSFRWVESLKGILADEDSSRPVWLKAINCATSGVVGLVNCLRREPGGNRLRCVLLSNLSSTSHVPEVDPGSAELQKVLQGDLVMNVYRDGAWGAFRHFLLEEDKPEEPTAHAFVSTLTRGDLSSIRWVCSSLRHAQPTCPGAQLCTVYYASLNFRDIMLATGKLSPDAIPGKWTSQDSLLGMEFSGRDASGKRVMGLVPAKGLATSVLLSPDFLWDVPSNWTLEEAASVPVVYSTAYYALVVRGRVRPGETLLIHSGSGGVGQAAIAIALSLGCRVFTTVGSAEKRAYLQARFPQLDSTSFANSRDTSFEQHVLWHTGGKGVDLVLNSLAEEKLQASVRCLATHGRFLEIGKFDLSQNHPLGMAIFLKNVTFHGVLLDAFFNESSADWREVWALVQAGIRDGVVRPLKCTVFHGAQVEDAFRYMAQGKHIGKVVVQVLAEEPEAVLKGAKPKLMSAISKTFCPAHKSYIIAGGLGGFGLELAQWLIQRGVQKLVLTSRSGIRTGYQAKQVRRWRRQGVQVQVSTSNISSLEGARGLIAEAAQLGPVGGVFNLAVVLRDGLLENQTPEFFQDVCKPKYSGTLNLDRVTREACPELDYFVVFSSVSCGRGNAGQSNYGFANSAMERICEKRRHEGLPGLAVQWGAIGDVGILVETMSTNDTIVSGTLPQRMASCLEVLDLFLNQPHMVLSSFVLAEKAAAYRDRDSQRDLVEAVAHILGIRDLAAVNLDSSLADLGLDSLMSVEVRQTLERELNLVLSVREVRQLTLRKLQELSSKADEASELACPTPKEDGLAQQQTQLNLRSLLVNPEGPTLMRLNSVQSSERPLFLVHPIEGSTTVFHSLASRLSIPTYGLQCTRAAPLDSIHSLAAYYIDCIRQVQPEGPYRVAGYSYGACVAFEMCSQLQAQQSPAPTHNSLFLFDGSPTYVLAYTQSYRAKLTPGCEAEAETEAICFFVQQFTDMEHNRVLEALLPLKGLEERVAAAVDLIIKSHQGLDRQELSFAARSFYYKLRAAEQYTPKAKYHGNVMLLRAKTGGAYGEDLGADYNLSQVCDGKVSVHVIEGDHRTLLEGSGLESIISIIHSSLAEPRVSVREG
Chain of Peroxisome proliferator-activated receptor gamma (Homo sapiens) (P37231 whole entry, looked up, the tested form may be a part): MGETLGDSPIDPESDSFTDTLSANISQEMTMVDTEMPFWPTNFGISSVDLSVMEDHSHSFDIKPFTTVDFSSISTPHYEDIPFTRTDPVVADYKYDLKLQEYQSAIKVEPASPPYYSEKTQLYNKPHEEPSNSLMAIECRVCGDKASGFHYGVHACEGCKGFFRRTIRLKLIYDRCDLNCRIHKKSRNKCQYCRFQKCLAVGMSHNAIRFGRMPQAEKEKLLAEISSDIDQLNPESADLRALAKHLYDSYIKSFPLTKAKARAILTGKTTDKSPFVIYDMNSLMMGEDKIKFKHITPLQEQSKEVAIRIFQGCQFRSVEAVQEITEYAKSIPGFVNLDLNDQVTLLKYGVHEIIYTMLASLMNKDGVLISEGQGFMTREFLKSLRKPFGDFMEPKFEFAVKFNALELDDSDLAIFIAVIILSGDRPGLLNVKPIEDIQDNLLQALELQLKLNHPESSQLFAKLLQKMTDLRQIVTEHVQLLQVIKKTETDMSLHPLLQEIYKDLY

In general, AC50 refers to the concentration at which the activity in the assay is half-maximal. For `O=c1[nH]c2ccc(S(=O)CCN3CCC(Cc4ccc(F)cc4)CC3)cc2o1` (stereo not drawn), the result in test [1], in [2], in [3], in test [4], in test [10] and in test [11] was inactive. Besides, the call in test [12], in test [13], in [14], in test [15], in test [16] and in test [17] was inactive. For the same compound, the AC50 in [5] was 5.59 µM (active); in test [6], 3.63 µM (active); in [7], 5.68 µM (active); in test [8] it was 1.56 µM (active); in [9], 6.88 µM (active); in test [18] it was 67.3 µM (active).
In the case of `Cc1ccc(N)cc1O`, the result in test [1], in test [2], in test [3], in test [4], in test [5] and in [6] was inactive. Moreover, the result in test [19], in [8], in [9], in [10], in test [12] and in test [14] was inactive. The result in [16], in test [17], in [20] and in [18] was inactive. The AC50 in [2] is 50 µM (active); in test [7], 39.8 µM (active); in test [11], 40.9 µM (active); in test [13] it was 50 µM (active).
For the compound `Oc1ccc2c(c1)-c1ccccc1C2`, the outcome in [1], in [2], in test [3], in test [4], in [14] and in [17] was inactive. In test [18], the outcome was inactive. For the same compound, the AC50 in test [5] is 40 µM (active); in [6], 33.7 µM (active); in test [7], 13.5 µM (active); in [19], 42.3 µM (active); in test [8], 11.5 µM (active); in test [9], 81.5 µM (active). Moreover, the figures for the AC50 in test [10] and in [13] were 30.3 µM (active) and 30.8 µM (active), respectively.
With `CC/C(=C\C(=N/O)C(N)=O)C(C)[N+](=O)[O-]` (stereo not drawn), the AC50 in test [1] was 31.6 µM (active). The compound was called inactive in [2], in test [3], in test [4], in test [14], in test [15] and in [16]. Further, the outcome in test [17], in [20] and in test [18] was inactive.
Take `O=C1CCC(N2C(=O)c3ccccc3C2=O)C(=O)N1` (stereo not drawn): the outcome in test [1], in test [2], in [3], in [4], in test [14] and in [16] was inactive. Moreover, the compound was classed as inactive in test [17] and in test [18].
`COc1ccc(/C=C/S(=O)(=O)NC(=O)c2ccc(C)cc2Cl)cc1`: the AC50 in [1] was 24 µM (active); in test [2], 29 µM (active); in test [4], 60.6 µM (active); in test [7], 17.7 µM (active). Also, the compound was called inactive in test [3], in [5], in test [6], in test [8], in test [9] and in test [10]. Also, the compound was called inactive in test [13], in test [14], in test [15], in [16], in [17] and in test [20]. Moreover, the outcome in test [18] was inactive.
Turning to `O=C1OC(=O)C2C3C=CC(C3)C12` (stereo not drawn), the compound was called inactive in [1], in [2], in [3], in [4], in test [14] and in [15]. Besides, the compound was called inactive in [16], in test [17], in test [20] and in test [18].
Regarding `O=C(O)c1cccc(Oc2ccccc2)c1`, the outcome in [1], in [2], in test [3], in test [4], in [14] and in test [15] was inactive. For the same compound, the compound was called inactive in [16], in test [17], in test [20] and in test [18].
